The values that follow come from PubChem BioAssay (NCATS).

Assay [1] in a line: MultiTox-Fluor Cytotoxicity Assay - LYMP1-002 - Dead Cells (AID 960).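 Further: 0% = DMSO and 100% = tetraoctylammonium bromide; nearly all actives have a fitted effect of over 60% in size.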 Summed up:
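Human lymphoblastoid LYMP1-002 cells, 2500/well, treated 16 h at 37 C; dead-cell protease cleavage of bis-AAF-R110 read by fluorescence (485/520); normalized to DMSO and 15 uM tetraoctylammonium bromide; AC50 from Hill fit.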

Assay [2] in a line: Cell Viability - LYMP2-009 (AID 968).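 Further: series mostly up to about 92 µM; 0% = DMSO alone and the full-kill end = tetraoctylammonium bromide at 92 µM; nearly all actives have a fitted effect of over 55% in size.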
The nature of assay [3]: Cell Viability - LYMP2-017 (AID 972). Further: series mostly up to about 92 µM; on the % scale 0 is the no-effect control and ±100 the full control effect; nearly all actives have a fitted effect of over 55% in size. Summed up: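 LYMP2-017 human lymphoblastoid cells (2500/well) settled 5 hr at 37 C, then exposed to compound 24 hr at 37 C in complete medium. Viability taken as intracellular ATP by CellTiter-Glo luminescence after 30 min at RT; AC50 from Hill fits.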
The nature of assay [4]: Cell Viability - LYMP2-002 (AID 977).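 Further: series mostly up to about 92 µM; compound exposure lasted 24 h at 37 °C; plate controls were DMSO only for no effect and 92 µM tetraoctylammonium bromide for full effect.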 The essentials:
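Cytotoxicity is scored as concentration-dependent loss of cellular ATP in a human lymphoblastoid line after 24 hr compound treatment at 37 C. AC50 is obtained by modelling concentration-response data with the Hill equation.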

A short description of assay [5]: Cell Viability - LYMP2-016 (AID 984). Further: on the % scale 0 is the no-effect control and ±100 the full control effect; nearly all actives have a fitted effect of over 55% in size. Summed up: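 Concentration-dependent ATP depletion measured in LYMP2-016 lymphoblastoid cells, 24 h, 37 C; luciferase-based luminescent detection; Hill-equation AC50.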
The target of assay [6] is Glucocorticoid receptor (Homo sapiens) (UniProt P04150). Put plainly: qHTS assay for small molecule agonists of glucocorticoid receptor signaling (AID 588532; active means well fitted curve in the direction sought with a large enough effect in the signal ratio, with a control signal flat; the % refers to the signal ratio;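 further: 100% = dexamethasone at 0.1 µM and 0% = DMSO only wells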). Particulars: HeLa MMTV-bla, beta-lactamase ratio, agonist, 18 h; stronger effect = higher value; percent of dexamethasone control, DMSO zero. Summed up: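 Using MMTV-bla HeLa cells in medium with 1% stripped FBS and 25 mM HEPES, compounds were titrated and incubated overnight-length (18 h). Beta-lactamase cleavage of CCF4 was quantified by dual-emission fluorescence.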
Chain of Glucocorticoid receptor (Homo sapiens) (P04150 whole entry, looked up): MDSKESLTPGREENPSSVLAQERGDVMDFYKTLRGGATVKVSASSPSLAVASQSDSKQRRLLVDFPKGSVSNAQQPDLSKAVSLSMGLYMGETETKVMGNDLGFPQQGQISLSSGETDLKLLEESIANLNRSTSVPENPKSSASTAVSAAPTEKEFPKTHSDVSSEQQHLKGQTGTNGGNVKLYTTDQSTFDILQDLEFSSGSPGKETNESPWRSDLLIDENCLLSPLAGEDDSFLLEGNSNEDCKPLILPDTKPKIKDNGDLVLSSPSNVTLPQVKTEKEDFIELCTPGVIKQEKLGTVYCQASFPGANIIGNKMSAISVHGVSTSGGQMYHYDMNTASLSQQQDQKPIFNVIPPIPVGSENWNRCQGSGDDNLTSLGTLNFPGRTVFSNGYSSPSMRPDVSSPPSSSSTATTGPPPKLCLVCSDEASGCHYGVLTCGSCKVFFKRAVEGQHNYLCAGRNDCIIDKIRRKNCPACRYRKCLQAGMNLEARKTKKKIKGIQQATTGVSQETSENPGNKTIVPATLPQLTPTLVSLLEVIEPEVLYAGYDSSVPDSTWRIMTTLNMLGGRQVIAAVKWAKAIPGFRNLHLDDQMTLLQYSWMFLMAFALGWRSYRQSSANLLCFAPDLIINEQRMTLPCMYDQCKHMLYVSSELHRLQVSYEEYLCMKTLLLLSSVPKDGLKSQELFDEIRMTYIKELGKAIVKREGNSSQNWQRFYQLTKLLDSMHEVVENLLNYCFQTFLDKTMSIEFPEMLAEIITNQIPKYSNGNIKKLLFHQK

The nature of assay [7]: qHTS assay for small molecule antagonists of peroxisome proliferator-activated receptor delta signaling (AID 588535).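 Further: cells co-treated with a PPAR-delta agonist as stimulator during compound exposure.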 Particulars: HEK293T PPARd-UAS-bla, beta-lactamase FRET ratio, 18 h; 460 nm channel. Summed up: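 HEK293T PPAR-delta-UAS-bla cells, 4000/well, 2% charcoal/dextran FBS; 5 h 37 C; cpd titration; 18 h 37 C; CCF4 2 h RT; FI 460/530 nm; Hill fit → IC50, efficacy.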
Background: Quantitative high-throughput screening tests each substance at several concentrations.

For assay [8], the target named is Vitamin D3 receptor (Homo sapiens) (UniProt P11473). Kind of assay: qHTS assay for small molecule agonists of vitamin D receptor signaling (AID 588543; calls by dose curve;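 further: 0% = DMSO basal and 100% = reference agonist control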). Summed up: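 Measured: β-lactamase reporter activity (CCF4, 405 nm excitation, 460/530 nm emission) in HEK293T VDR-UAS-bla cells after 16 h compound exposure at 37 °C. Normalization against 50 nM 1α,25-dihydroxyvitamin D3 and DMSO; Hill-fit EC50.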
Chain of Vitamin D3 receptor (Homo sapiens) (P11473 whole entry, looked up): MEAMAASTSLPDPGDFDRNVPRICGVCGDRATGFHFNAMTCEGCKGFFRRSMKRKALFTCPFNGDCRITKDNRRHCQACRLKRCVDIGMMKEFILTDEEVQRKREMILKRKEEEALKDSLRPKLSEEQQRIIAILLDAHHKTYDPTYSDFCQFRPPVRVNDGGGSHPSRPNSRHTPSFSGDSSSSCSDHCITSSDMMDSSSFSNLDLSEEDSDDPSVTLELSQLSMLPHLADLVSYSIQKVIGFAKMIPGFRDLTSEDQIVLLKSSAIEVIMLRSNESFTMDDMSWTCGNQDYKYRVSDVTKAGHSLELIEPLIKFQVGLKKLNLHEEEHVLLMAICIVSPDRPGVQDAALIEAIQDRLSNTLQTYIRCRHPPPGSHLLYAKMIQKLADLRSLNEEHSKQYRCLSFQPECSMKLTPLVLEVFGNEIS

The target in assay [9] is Retinoic acid receptor RXR-alpha (Homo sapiens) (UniProt P19793). Kind of assay: qHTS assay for small molecule agonists of retinoid X receptor alpha signaling (AID 588544; calls by dose curve;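 further: 0% = DMSO basal wells and 100% = reference agonist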).
Chain of Retinoic acid receptor RXR-alpha (Homo sapiens) (P19793 whole entry, looked up): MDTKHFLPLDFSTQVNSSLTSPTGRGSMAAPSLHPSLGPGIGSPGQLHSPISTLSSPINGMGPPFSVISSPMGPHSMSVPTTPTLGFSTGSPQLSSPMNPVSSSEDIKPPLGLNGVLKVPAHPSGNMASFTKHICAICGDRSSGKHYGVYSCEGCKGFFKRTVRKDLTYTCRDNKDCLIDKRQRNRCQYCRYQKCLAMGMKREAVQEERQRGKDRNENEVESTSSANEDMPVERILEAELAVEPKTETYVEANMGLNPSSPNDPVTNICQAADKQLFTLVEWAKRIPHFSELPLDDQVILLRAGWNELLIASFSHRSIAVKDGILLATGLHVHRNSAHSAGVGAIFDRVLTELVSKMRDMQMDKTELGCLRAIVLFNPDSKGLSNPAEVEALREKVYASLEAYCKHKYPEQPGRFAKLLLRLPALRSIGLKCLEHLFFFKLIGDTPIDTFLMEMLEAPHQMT
Assay [10] in a line: qHTS assay for small molecule agonists of the antioxidant response element (ARE) signaling pathway (AID 651741; active means well fitted activation curve with a large enough effect in the signal ratio; the % refers to the signal ratio; further: potency means the concentration at half of the fitted maximal effect; on activation: % of control where 0% means no effect). The essentials:
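Quantitative HTS in HepG2 cells stably expressing an ARE-beta-lactamase reporter; 16 h compound exposure at 37 C, followed by 2 h room-temperature incubation with LiveBLAzer B/G FRET substrate and fluorescence measurement.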

A short description of assay [11]: qHTS assay for small molecule activators of the nuclear factor-kappa B (NF-kB) signaling pathway (AID 651749; active means well fitted activation curve with a large enough effect in the signal ratio; the % refers to the signal ratio; further: series mostly up to about 77 µM; % of control where 0% means no effect). Particulars: NF-kB-bla ME-180 cells, beta-lactamase FRET ratio, 16 h; stronger effect = higher value. Summed up: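 Readout: beta-lactamase reporter driven by an NF-kB response element, detected fluorescently as loss of FRET. Cells were the ME-180 line, treated 16 hr at 37C with pin-transferred compound.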

Assay [12] can be described thus: qHTS assay for small molecule disruptors of the mitochondrial membrane potential - 5 hr assay (AID 651755; calls by dose curve; further: nearly all actives have a fitted effect of over 40% in size; further: potency means the concentration at half of the fitted maximal effect). Summed up:
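HepG2, 2,000 cells/well, overnight attach; cpd or DMSO 5 hr, 37C/5% CO2; Mito-MPS 30 min 37C; fluor 490/535 + 540/590 nm.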

Assay [13] is described as follows: qHTS assay for environmental chemicals that activate the Aryl hydrocarbon Receptor (AhR) signaling pathway (AID 651777). Further: % of control where 0% means no effect; nearly all actives have a fitted effect of over 15% in size. Particulars: 1A2-DRE human hepatoma cells, luciferase, 24 h; activation: stronger effect = higher value. Summed up:
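AhR activation is scored as a rise in luciferase from a stable DRE–CYP1A2 promoter construct in human hepatoma cells. Treatment lasts 24 hr at 37 C; detection uses One-Glo after 30 min at room temperature.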

Assay [14] concerns the target Nuclear receptor ROR-gamma (Homo sapiens) (UniProt P51449). Kind of assay: qHTS assay for small molecule antagonists of the retinoid-related orphan receptor gamma (ROR-gamma) signaling pathway (AID 651802). Further: nearly all actives have a fitted effect of over 60% in size. Further: potency means the concentration at half of the fitted maximal effect. Summed up:
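CHO cells with TET-inducible ROR-gamma and RORE-luciferase reporter, dosed then doxycycline-induced. After 16 h at 37C, One-Glo luminescence read; decreased signal indicates antagonism.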

In assay [15] the target is Glucocorticoid receptor (Homo sapiens) (UniProt P04150). Put plainly: GR-GFP Redistribution (AID 450;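 active means compounds whose dose series gives a full or clear partial fitted curve of increased nuclear translocation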; further: potency means the concentration at half of the fitted maximal effect). Particulars: U2OS GR-GFP nuclear translocation, laser cytometry, 2 h.
The target of assay [16] is Retinoic acid receptor RXR-alpha (Homo sapiens) (UniProt P19793). Put plainly: qHTS assay for small molecule antagonists of retinoid X receptor alpha signaling (AID 588546; active means well fitted inhibition curve with a large enough effect in the signal ratio, with a control signal flat, not every such curve was filed as active; the % refers to the signal ratio;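 further: cells stimulated with 9-cis-retinoic acid as agonist; on the % scale 0 is the no-effect control and ±100 the full control effect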). The settings on record: HEK293T RXRa-UAS-bla, beta-lactamase ratio, antagonist mode. The essentials:
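Beta-lactamase reporter inhibition, read as CCF4 fluorescence ratio (ex 405, em 460/530 nm) after 2 h at RT. HEK293T UAS-bla cells, 2500/well, were stimulated with 9-cis-RA at 500 or 100 nM final alongside test compound for 18 h at 37 C.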

Assay [17] deals with Thyroid hormone receptor beta (Homo sapiens) (UniProt P10828). Kind of assay: qHTS assay for small molecule antagonists of thyroid hormone receptor beta signaling (AID 588547; active means well fitted inhibition curve with a large enough effect in the signal ratio, with a control signal flat, not every such curve was filed as active; the % refers to the signal ratio;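 further: cells stimulated with 0.4 nM T3 agonist during compound exposure; series mostly up to about 77 µM; on the % scale 0 is the no-effect control and ±100 the full control effect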). Particulars: TR-UAS-bla HEK293, beta-lactamase ratio, antagonist mode, 18 h. Summed up:
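Inhibition of T3-driven (0.4nM final) beta-lactamase reporter activity was measured over 0.59 nM to 92 uM compound after 18 h at 37 C. The cells were GripTite HEK293 TR-UAS-bla in charcoal/dextran-stripped serum, with CCF4 ratio read-out and IC50 from Hill fits.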

Assay [18] in a line: qHTS assay for cell viability of HEK293 cells (AID 743288). Further: on the % scale 0 is the no-effect control and ±100 the full control effect; nearly all actives have a fitted effect of over 50% in size. Particulars: ATP luminescence (CellTiter-Glo), 18 h, stronger effect = lower value. Summed up:
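Luminescent ATP quantitation served as the viability read-out. Cells (parental HEK293, 2,000/well) received compounds after at least 5 h at 37 C and were exposed for 18 h before a 30 min room-temperature reagent step.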

Assay [19] in a line: Cell Viability - LYMP1-002 - Assay at 16 hr (AID 948).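 Further: 0% = DMSO alone and full effect = 92 µM tetraoctylammonium bromide.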 Summed up: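 In this qHTS, lymphoblastoid LYMP1-002 cells (human) receive compounds for 16 hr at 37 C. Viability is taken from CellTiter-Glo ATP luminescence, and AC50 derives from standard Hill fits.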
Assay [20] concerns the target Thyroid hormone receptor beta (Homo sapiens) (UniProt P10828). Put plainly: qHTS assay for small molecule agonists of thyroid hormone receptor beta signaling (AID 588545; calls by dose curve). The essentials:
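Cells (2500/well) were seeded, incubated 4 hrs at 37 C, dosed with a compound series, incubated 18 hrs, loaded with CCF4 dye for 2 hrs at RT, then read for fluorescence. Data were scaled between DMSO (0%) and 10 nM T3 (100%).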

Values joined by “and” are separate entries in the source; they are usually repeats but may differ in a detail not shown here. Equal values may be shown once. Records with an inconclusive call do not appear. Active and inactive are the calls of the source. Unless noted, the call rests on the fitted dose curve; in most records, active means well fitted curve in the direction sought with a large enough effect; inconclusive means small, poorly fitted or top-dose-only effect, or another doubt; inactive means no such curve, though single readings can be large; an effect the other way counts as inactive or inconclusive. Where only a bound is given, the exact number is not on record here.

Chain of Nuclear receptor ROR-gamma (Homo sapiens) (P51449 whole entry, looked up): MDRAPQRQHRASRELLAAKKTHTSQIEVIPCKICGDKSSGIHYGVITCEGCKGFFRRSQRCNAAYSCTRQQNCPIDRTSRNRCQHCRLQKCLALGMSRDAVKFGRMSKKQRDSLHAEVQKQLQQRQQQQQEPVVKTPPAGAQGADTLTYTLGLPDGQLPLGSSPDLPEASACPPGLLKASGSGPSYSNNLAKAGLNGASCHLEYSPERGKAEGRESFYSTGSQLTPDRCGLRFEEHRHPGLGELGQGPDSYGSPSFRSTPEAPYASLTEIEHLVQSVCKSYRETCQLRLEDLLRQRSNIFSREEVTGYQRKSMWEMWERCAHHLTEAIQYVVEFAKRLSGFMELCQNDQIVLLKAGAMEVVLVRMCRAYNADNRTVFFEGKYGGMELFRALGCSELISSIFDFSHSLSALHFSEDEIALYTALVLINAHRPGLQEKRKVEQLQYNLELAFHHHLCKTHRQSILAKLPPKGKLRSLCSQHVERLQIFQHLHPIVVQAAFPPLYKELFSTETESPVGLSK
Chain of Thyroid hormone receptor beta (Homo sapiens) (P10828 whole entry, looked up): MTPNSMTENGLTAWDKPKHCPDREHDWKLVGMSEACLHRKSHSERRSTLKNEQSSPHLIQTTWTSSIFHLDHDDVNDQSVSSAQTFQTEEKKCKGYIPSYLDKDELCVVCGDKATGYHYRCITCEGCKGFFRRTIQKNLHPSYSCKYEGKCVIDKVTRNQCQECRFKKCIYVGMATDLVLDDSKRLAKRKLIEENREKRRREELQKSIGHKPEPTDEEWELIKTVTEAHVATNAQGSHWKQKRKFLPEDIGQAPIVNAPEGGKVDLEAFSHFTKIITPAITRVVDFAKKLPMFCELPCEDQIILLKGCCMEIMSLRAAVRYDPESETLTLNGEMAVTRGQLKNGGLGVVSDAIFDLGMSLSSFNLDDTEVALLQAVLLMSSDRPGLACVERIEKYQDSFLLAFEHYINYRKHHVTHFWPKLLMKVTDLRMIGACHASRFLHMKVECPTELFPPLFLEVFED

For `C=CC(=O)OCC(CC)CCCC` (stereo not drawn), the Potency result in [1], in [2], in [3], in [4], in assay [5] and in assay [10] was “inactive” each time. The Potency entry in assay [12] and in assay [14] was “inactive” each time. Further, the activation in [6] is -0.1% (inactive) and -12.6% (inactive); in assay [11] it was -0.0286% (inactive) and 0.831% (inactive); in [13] it was 2.67% (inactive) and -0.331% (inactive). The max response in assay [7] is 10.4% and 11.2%. Also, the molecule was called inactive in assay [8] and in assay [9].
Regarding `CC[C@]1(OC(=O)CN)C(=O)OCc2c1cc1n(c2=O)Cc2cc3ccccc3nc2-1`, the Potency in assay [15] was > 46 µM (inactive).
Take `COc1ccc(C=O)cc1`: the Potency entry in [1], in [2], in assay [3], in assay [5] and in assay [10] was “inactive” throughout. For the same molecule, the activation in assay [6] is -0.198% (inactive); in [11] it was -0.721% (inactive). The max response in assay [7] is 2.98%; in assay [16], 14.5% (inactive); in [18], -1.3% (inactive). Moreover, the outcome in [8] and in assay [9] was inactive. In addition, the activity change % (negative = inhibition) in assay [17] was 19.4% (inactive).
For `COc1cc(-c2ccc(N)c(OC)c2)ccc1N`, the molecule was classed as inactive in assay [19] and in assay [8]. Moreover, the Potency entry in assay [1], in [2], in assay [3], in [4] and in assay [14] was “inactive” in each case. Besides, the max response is 17.7% and -36% in assay [7]; -9.81% (inactive) and -21.9% (inactive) in assay [16]; 15.2% (inactive) and -15% (inactive) and -5% (inactive) in assay [18]. In addition, the activity change % (negative = inhibition) in assay [17] was 4.52% (inactive) and 5.28% (inactive) and -5.71% (inactive). Also, the Potency in assay [10] was 1.06 µM (active) and 2.17 µM (active). The activation in [11] was 0.354% (inactive) and 3.2% (inactive) and 2.92% (inactive).
With `Cc1cccc(N)c1C`, the outcome in [19], in assay [8] and in assay [9] was inactive. Also, the Potency entry in [1], in assay [2], in assay [4], in assay [5], in assay [20] and in assay [10] was “inactive” each time. Further, the Potency result in [12] and in assay [14] was “inactive” throughout. In assay [16], the max response was 13.5% (inactive). Further, the activity change % (negative = inhibition) in assay [17] is 2.82% (inactive). Also, the activation in [11] was -0.847% (inactive); in assay [13], 0.811% (inactive).
`O=[N+]([O-])c1ccc2c3c(cccc13)CC2`: the result in [19], in assay [8] and in assay [9] was inactive. The Potency entry in assay [1], in assay [2], in assay [3], in [4] and in assay [20] was “inactive” in each case. Moreover, the activation in assay [6] is -4.28% (inactive) and -4.51% (inactive); in assay [11], -1.76% (inactive) and -1.52% (inactive). For the same molecule, in assay [7], the max response was 24.6%. In assay [17], the activity change % (negative = inhibition) was -2.33% (inactive) and 7.31% (inactive).
For the molecule `O=[N+]([O-])c1ccc(O)c([N+](=O)[O-])c1`, the Potency result in assay [1], in assay [2] and in assay [4] was “inactive” each time. In assay [9], the call was inactive. Moreover, the figures for the max response in assay [16] and in assay [18] were 9.93% (inactive) and -1.57% (inactive), respectively. For the same molecule, the Potency in [10] was 66.8 µM (active); in assay [12], 37.6 µM (active); in assay [14], 6.68 µM (active). The activation in assay [11] is 3.32% (inactive).
